G9a inh: blocks human histone lysine methyltransferase G9a | Potency, µM (series often up to 102 µM), hits mostly inhibitors | AID 504332 | 8.8% of 350,000 active | G9a H3K9 monomethylation, AlphaScreen, 2 h; also: nearly all actives have a fitted effect of over 75% in size
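Quantitative HTS format: methyltransferase activity on a biotin-tagged H3K9 peptide is measured by AlphaScreen, using a rabbit anti-monomethyl-H3K9 antibody with streptavidin donor and anti-IgG acceptor beads. Final levels are 20 nM enzyme, 500 nM peptide, 20 uM SAM; 2 h RT.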
HP1b binding inh: inhibitors of HP1-beta chromodomain binding to methylated histone tails. Potency, µM (top dose mostly 114 µM), actives largely listed as inhibitors. AlphaScreen HP1-beta / biotin-H3K9me3 peptide binding. P83916. 0.56% of 390,000 active; also: nearly all actives have a fitted effect of over 70% in size
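Compound inhibition of the preformed complex between 50 nM HP1-beta and 50 nM biotinylated H3K9me3 peptide was read by AlphaScreen. Buffer was PBS pH 7.4 with 0.01% Tween-20. Incubations ran 30 min at room temperature, with 10 ug/mL donor/acceptor beads.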
BAZ2B block: blocks human BAZ2B | Potency, µM (series often up to 114 µM), usual class: inhibitors | AID 504333 | AlphaScreen BAZ2B-H3K14Ac peptide displacement | Q9UIF8 | 4.4% of 360,000 active; also: nearly all actives have a fitted effect of over 60% in size
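BAZ2B 50 nM plus b-H3(5-23)K14Ac 50 nM, PBS pH 7.4/0.01% Tween-20, 30 min RT; compound added (max 110 uM), 30 min RT; streptavidin donor/Ni-chelate acceptor beads 10 ug/mL final, 20 min dark; AlphaScreen read.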
L3MBTL1 block: L3MBTL1 (human) inhibition | Q9Y468 | AlphaScreen L3MBTL1–H3K9me1 peptide binding | Potency, µM (titrated, usually from 57.1 µM), usual class: inhibitors | 0.66% of 230,000 active | AID 485360; also: nearly all actives have a fitted effect of over 60% in size
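Displacement of a biotinylated histone H3(1-15) peptide monomethylated at Lys9 (75 nM) from L3MBTL1 (50 nM) was measured by AlphaScreen after a 30 min room-temperature compound incubation; cefsulodin titration served as intraplate control.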
Sfp inh: inhibitors of Bacillus subtilis Sfp phosphopantetheinyl transferase | Biochemical Sfp PPTase activity, qHTS | Potency, µM, hits mostly inhibitors | 3.5% of 310,000 active;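 also: the enzyme is Sfp with the accession as filed and its product quenches rhodamine fluorescence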
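Step 1, compound plus 15 nM Sfp-PPTase, 15 min, room temperature. Step 2, add rhodamine-CoA (5 uM) and BHQ-2-YbbR (12.5 uM). Step 3, read 525/598 nm fluorescence at 0 and 30 min.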
JMJD2A Tudor: blocks the human JMJD2A Tudor domain; AlphaScreen JMJD2A-Tudor / H3K4me3 peptide binding; O75164; Potency, µM (series often up to 114 µM), usual class: inhibitors; AID 504339; 4.4% of 390,000 active; also: nearly all actives have a fitted effect of over 50% in size
Hits are given with their value; - = inactive; ? = inconclusive; . = no result shown; [ ] = dose if it differs, or a comment. A selection: hits, their analogues and other compounds. The true share with any hit is near 12%. Calls follow the shape of the dose curve; as a rule, active = well fitted curve in the direction sought with a large enough effect; inconclusive = small, poorly fitted or top-dose-only effect, or another doubt; inactive = no such curve, though single readings can be large; an effect the other way counts as inactive or inconclusive.

SMILES	G9a inh	HP1b binding inh	BAZ2B block	L3MBTL1 block	Sfp inh	JMJD2A Tudor
CCN(CC)c1ccc(NC(=O)Nc2ccccc2)cc1	8.9µM	?	?	.	-	?
COC(=O)c1ccc(-n2c(/C=C/c3cc(OC)c(OC)c(OC)c3)nc3cc(Cl)ccc3c2=O)cc1	-	-	-	.	.	-
O=C(CSc1nc2cccnc2n1Cc1ccccc1)N1CCCC1	-	?	-	-	-	31.6µM
CC(=O)c1cccc(NC(=O)CSc2nnc3ccc(-c4ccc(Cl)cc4)nn23)c1	-	-	-	.	.	-
CCOC(=O)C1CCCN(C(=O)c2ccccc2NS(=O)(=O)c2ccc(F)cc2)C1 (stereo not given)	.	-	.	-	.	-
O=C(O)c1ccccc1-c1cn2cc(Cl)ccc2n1	-	-	-	-	-	-
CC1=NOC(=O)/C1=C\c1ccc(-c2cc(Cl)ccc2Cl)o1	?	?	?	.	18µM	?
COc1cccc(C2=CC(c3ccc(OC)c(OC)c3)NC(=S)N2)c1 (stereo not given)	.	-	?	-	-	-
CCCCN(C(=O)NC(=O)Nc1nc2ccc(OC)cc2s1)S(C)(=O)=O	?	-	-	-	56µM	-
O=C(O)c1cccc(NC(=O)c2ccc3c(c2)C(=O)N(Cc2ccco2)C3=O)c1	.	-	?	-	-	-
O=[N+]([O-])c1ccc(-c2csc(NN=C3CCCC3)n2)cc1	50µM	-	-	-	-	-
Clc1cccc(-c2ccc(C=Nc3ccc(N4CCOCC4)cc3)o2)c1Cl	14µM	-	18µM	-	?	25µM
CN/N=C(\Cc1nc2ccccc2[nH]1)c1ccc([N+](=O)[O-])cc1	?	-	?	-	22µM	?
CCN(CC)c1ccc(NC(=O)/C=C/c2cc(Br)ccc2OC)cc1	-[0.0925 µM]	?	8.9µM	?	-	4µM
CCOCCCNCc1c(Cl)cccc1Cl	?	?	?	-	?	5µM
CCc1ccc(Nc2nnc(SCC(=O)Nc3cccc(S(=O)(=O)NC4=NCCCCC4)c3)s2)cc1	6.31µM	-	-	-	-	-
O=[N+]([O-])c1cc(O)c2ncccc2c1	-	-	5.62µM	.	-	17.8µM
Cc1cc(-c2nc3ncccc3o2)ccc1NC(=O)COc1cc(C)c(Cl)c(C)c1	-	-	-	.	.	-
CC(=O)N1CCN(c2ccccc2NC(=O)COc2cc(C)cc(C)c2)CC1	-	-	-	.	-	50µM
CCOc1[nH]n(-c2ccccc2)c(=O)c1C=Nc1ccccc1	20µM	-	?	-	-	-
Clc1ccc(-c2nnc3sc(Cc4cccs4)nn23)cc1	35µM	-	-	?	-	-
Cc1ccc(-c2nnn(CC(=O)N(Cc3ccccc3F)C(C(=O)NC3CCCC3)c3ccncc3)n2)o1 (stereo not given)	25µM	-	-	-	28µM	-
CCS(=O)(=O)NCCc1sc2nc(-c3ccc(OC)cc3)nn2c1C	-	-	-	.	.	-
Cc1ccc(N(Cc2cc3ccc(C)cc3[nH]c2=O)C(=O)c2ccco2)c(C)c1	?	-	-	-	50µM	-
Cc1nc2sccn2c1-c1nc(-c2cc3ccccc3o2)cs1	-	-	?	-	-	25µM
SMILES	G9a inh	HP1b binding inh	BAZ2B block	L3MBTL1 block	Sfp inh	JMJD2A Tudor
CC1CN(C(=S)Nc2cccc([N+](=O)[O-])c2)CC(C)O1 (stereo not given)	?	-	-	.	-	-
Cc1cccc(NC(=O)C2CCCN(S(=O)(=O)c3cnc[nH]3)C2)c1C (stereo not given)	-	-	-	.	.	-
CC1=NN(c2cc(Cl)c(S(=O)(=O)O)cc2Cl)C(=O)C1	.	-	.	.	.	89µM
CN(C)c1ccc(C2CC(=O)NC3=C2C(=O)CC(C)(C)C3)cc1 (stereo not given)	?	-	-	-	-	-
COC(=O)c1ccc(/C=C/c2ccc3cccc(OC(C)=O)c3n2)cc1	-	-	-	-	18µM	-
COc1ccc2c(c1)Oc1ncn(CCN3CCOCC3)c(=N)c1C2c1ccc(OC)c(OC)c1 (stereo not given)	.	.	.	.	.	-
COc1ccc(-c2[nH]nc3oc(=O)c(CCO)c(C)c23)cc1	-	-	-	-	-	-
CCc1nnc(NC(=O)Cc2c[nH]c3ccccc23)s1	44.7µM	-	-	.	-	-

Assay outcomes (PubChem BioAssay)
